# Test results: PubChem BioAssay AID1851 (National Center for Advancing Translational Sciences (NCATS), 2009)
# “And” between values parts separate entries of the source, which are not always exact repeats. Equal values may be shown once. Among all 16,000 compounds or so, about 5,800 (36%) were called active. Another 23% or so got no clear call; they are omitted. Calls follow the shape of the dose curve; as a rule, active = well fitted curve in the direction sought with a large enough effect; inconclusive = small, poorly fitted or top-dose-only effect, or effect the other way; inactive = no such curve, though single readings can be large or run the other way. This is one part of the list.
# Molecular target: Cytochrome P450 2C19 (Homo sapiens) (UniProt P33261)
# Assay: Cytochrome panel assay with activity outcomes
# Settings: recombinant CYP, pro-luciferin dealkylation, luminescence, p450-cyp2c19; series mostly up to 57.1 µM
# % is scaled to controls: 0 for no effect and ±100 for the full control effect.
# Cytochrome P450 2C19 (Homo sapiens), sequence (P33261 whole entry, looked up): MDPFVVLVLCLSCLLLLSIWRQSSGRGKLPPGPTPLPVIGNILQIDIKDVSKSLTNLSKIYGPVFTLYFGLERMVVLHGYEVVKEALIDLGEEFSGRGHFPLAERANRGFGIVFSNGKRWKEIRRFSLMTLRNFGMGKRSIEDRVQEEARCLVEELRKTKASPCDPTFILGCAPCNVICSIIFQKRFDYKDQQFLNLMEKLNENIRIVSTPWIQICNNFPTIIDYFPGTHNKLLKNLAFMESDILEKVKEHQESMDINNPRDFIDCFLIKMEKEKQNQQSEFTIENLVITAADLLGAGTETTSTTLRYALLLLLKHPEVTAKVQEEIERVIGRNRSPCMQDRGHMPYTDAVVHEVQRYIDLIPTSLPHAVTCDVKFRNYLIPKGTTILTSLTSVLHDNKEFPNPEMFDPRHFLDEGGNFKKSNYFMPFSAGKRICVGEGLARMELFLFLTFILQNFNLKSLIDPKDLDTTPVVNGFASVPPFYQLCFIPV
Structure (SMILES),AC50,"activity, negative = inhibition"
CCOC(=O)C1=C(C)N=C2c3ccccc3C(=O)C2C1c1ccc(C)cc1 (stereo not given),1 µM (active),
NCCCCCCCCCCNS(=O)(=O)c1cccc2c(Cl)cccc12,0.0794 µM (active),
COc1ccccc1-c1cc(NCc2ccccc2)ncn1,7.94 µM (active),
CO/N=C\[C@@H](NS(=O)(=O)c1ccc(C)cc1)[C@H](C)/C=C\CC(=O)OC,3.16 µM (active),
CCN(CCO)C[C@H]1CCC[C@H]2CCCC[C@@H]21,,12.1% [at 11.4 µM] (inactive)
O=C(CSc1nc2ccccc2c(=O)n1NC(=O)Cc1ccccc1)NCc1ccccc1Cl,0.794 µM (active),
Nc1nc2c(c(=O)[nH]1)N(C=O)[C@H](CNc1ccc(C(=O)N[C@@H](CCC(=O)O)C(=O)O)cc1)CN2,,4.69% [at 25.6 µM] (inactive)
Cc1cc(=O)[nH]c(SCC(=O)Nc2nc3c(s2)CCCC3)n1,7.94 µM (active),
OC[C@@H](O)CN1CCN(c2ccccc2)CC1,inactive,
COc1ccc(C(=O)Nc2ccc(Cl)cc2C(=O)NCCN2CCOCC2)cc1,10 µM (active),
COc1cc(C(=O)OCC(=O)Nc2cc(C)on2)cc(OC)c1OC,inactive,
Cn1c(SCc2nc3ccccc3n2CCO)nc2ccccc21,6.31 µM (active),
O=C(CCNS(=O)(=O)c1cccs1)N1CCCCCC1,3.16 µM (active),
CN(Cc1ccco1)c1ccnc(-c2ccccc2C(F)(F)F)n1,7.94 µM (active),
O=C(O)CN1CCN(Cc2ccc(F)cc2Cl)C1=O,5.01 µM (active),
O=C(CSCc1c(Cl)cccc1Cl)NCc1cccnc1,3.55 µM (active),
OCCN(Cc1ccccc1)Cc1cccc(Cl)c1Cl,0.282 µM (active),
COC(=O)N1CCC2(CC1)CCN(C(c1ccccc1)c1ccccc1)CC2,inactive,
CC(C)=CCc1c2c(c3occ(-c4ccc(O)c(O)c4)c(=O)c3c1O)C=CC(C)(C)O2,2 µM (active),
CO[C@H]1COC(=O)[C@@H](C)COC(=O)[C@@H](COCc2ccccc2)NC(=O)C/C=C\[C@H]1C,,37.5% [at 11.4 µM] (inactive)
Cc1cc(NC(=O)CCN2C(=O)C3C4CCC(C4)C3C2=O)c(C)cc1Br (stereo not given),11.2 µM (active),
CC(=O)C1=NOC(CNC(=O)c2c(-c3ccccc3Cl)noc2C)C1 (stereo not given),11.2 µM (active),
COc1ccc(C(=O)Nc2cc(Cl)ccc2OC(=O)c2ccc(OC)cc2)cc1,3.55 µM (active),
Cc1ccc(Oc2nnc(-c3ccccc3)cc2C#N)cc1,inactive,

Structure (SMILES),AC50,"activity, negative = inhibition"
CCN(C(=S)Nc1ccccc1F)C1CCCCC1,3.98 µM (active),
C[n+]1cc(-c2ccccc2)n2c1CCCCC2,inactive,
Cc1cccc(N/C(N)=N/c2nc(C)cc(C)n2)c1,inactive,
O=c1c(-c2cccs2)nc2cnc(Nc3ccccc3)nc2n1C[C@H]1CCCO1,inactive,
CN(CCO)c1nc(N)c2c(N)nc3c(c2c1C#N)CC(=O)N3C1CCCC1,inactive,
Oc1ccc(Cn2c(-c3ccc(O)cc3)nc3ccccc32)cc1,,87.1% [at 11.4 µM] (inactive)
CCCc1ccc(C2C3=C(CC(C)(C)CC3=O)NC3=C2C(=O)c2ccccc23)cc1 (stereo not given),4.47 µM (active),
Cc1sc2ccccc2[n+]1CCC(=O)O,,13.1% [at 11.4 µM] (inactive)
Cc1ccc(S(=O)(=O)NCCC(=O)NCc2ccccc2)cc1,20 µM (active),
O=c1c(C=Nc2cccc(C(F)(F)F)c2)c[nH]n1-c1cccc(Cl)n1,inactive,
O=C(c1ccccc1)[C@H](Nc1ccc2ccccc2c1)c1ccccc1,1 µM (active),
O=C(O)[C@@H](O)[C@@H](O)[C@@H](O)[C@@H](O)C(=O)O (tested in a mixture with another compound),,9.98% [at 25.6 µM] (inactive)
CN(C)N1C(N)=C(C#N)C(c2cccnc2)C2=C1CC(C)(C)CC2=O (stereo not given),inactive,
Cc1sc(NC(=O)c2ccco2)c(C(c2cccnc2)N2CCN(C)CC2)c1C (stereo not given),20 µM (active),
C[C@@H](C(=O)O)c1ccc(C(=O)c2cccs2)cc1,,-23.7% [at 25.6 µM] (inactive)
COc1cccc2cc(C(=O)CC3(O)C(=O)N(Cc4ccccc4)c4ccccc43)c(=O)oc12 (stereo not given),25.1 µM (active),
COc1ccc(S(=O)(=O)N2CCc3ccccc3C2)cc1OC,0.447 µM (active),
Cc1ccc(S(=O)(=O)NCC2CCC(C(=O)O)CC2)cc1 (stereo not given),inactive,
O=C(c1ccco1)N1CCC[C@@]2(CCN(Cc3ccccc3)C2)C1,inactive,
COC(=O)c1ccccc1OCC(=O)N1CCN(c2ccc(OC)cc2)CC1,14.1 µM (active),
CN1CCN(c2ncnc3ccc(-c4cccc(NS(C)(=O)=O)c4)cc23)CC1,inactive,
O=C(Nc1nnc(CCS(=O)(=O)c2ccc(Br)cc2)s1)c1ccc([N+](=O)[O-])cc1,inactive,
CN1CCN(c2ncc3nc(-c4ccc(Cl)cc4)c(=O)n(Cc4cccs4)c3n2)CC1,inactive,
Cc1ccc(NCCC(=O)c2ccc(Cl)cc2)cc1,1.41 µM (active),

Structure (SMILES),AC50,"activity, negative = inhibition"
COc1ccc(Oc2ncc3nc(-c4ccc(Cl)cc4)c(=O)n(C)c3n2)cc1,inactive,
COc1ccccc1CNc1nc(-c2ccc(N(C)C)cc2)nc2ccccc12,10 µM (active),
c1ccc2c(CSCc3cccc4ccccc34)cccc2c1,0.126 µM (active),
O=C(CCC(=O)c1cccs1)OCC(=O)N1CCN(C(=O)c2ccco2)CC1,inactive,
COc1ccc2c(c1)C(=NN)c1cc(OC)ccc1-2,8.91 µM (active),
COc1cc(/C=N\NC(=O)C2C(=O)NCC2c2ccccc2)cc(OC)c1O (stereo not given),inactive,
Clc1ccccc1-c1cc(NCc2cccnc2)ncn1,inactive,
COc1ncc2nc(CCc3ccccc3)c(=O)n(C3CC3)c2n1,15.8 µM (active),
N[C@@H](CO)C(=O)O,inactive,
CCOC(=O)CNc1c(-c2ccccc2)nc2ccc(Cl)cn12,5.01 µM (active),
CCCn1c(=O)c2c(ncn2C)n(CCC)c1=O,inactive,
O=C(ON=C1CCN(S(=O)(=O)c2ccccc2)CC1)c1ccccc1,inactive,
COc1ccc(-c2nc3cnc(OC)nc3n(C)c2=O)cc1,inactive,
Cn1c(=O)c2[nH]c(CCC(=O)O)nc2n(C)c1=O,,12% [at 11.4 µM] (inactive)
Cc1c(NC(=O)C(Sc2ccccc2)c2ccccc2)cccc1[N+](=O)[O-] (stereo not given),0.891 µM (active),
NC(=S)NCCC[C@@H](N)C(=O)O,inactive,
O=C(c1ccc(Oc2ccc(C(F)(F)F)cn2)cc1)N1CCN(c2ccccc2)CC1,10 µM (active),
O=C(NC(=S)Nc1cccc(Cl)c1N1CCCC1)c1ccc(-c2cccc([N+](=O)[O-])c2)o1,inactive,
O=C(O)CP(=O)(O)O,inactive,
C[N+]1(C)CCc2cc3c(cc2[C@@H]1[C@@H]1C(=O)Oc2c1ccc1c2OCO1)OCO3,inactive,
COc1ccccc1C1=NOC(COC(=O)c2ccc3ccccc3n2)C1 (stereo not given),15.8 µM (active),
CNC[C@@H](SC)c1ccc(O)c(O)c1,,-19% [at 11.4 µM] (inactive)
CN(C)c1ccc(-c2nccc(Nc3ccc(F)cc3)n2)cc1,3.16 µM (active),

Structure (SMILES),AC50,"activity, negative = inhibition"
COc1ncc2nc(-c3cccs3)c(=O)n(-c3ccccc3)c2n1,inactive,
Cc1ccccc1CSc1nsc(N)n1,11.2 µM (active),
CN(C)c1nc(-c2cccnc2)nc2ccccc12,inactive,
Cc1cc(C)nc(Nc2ncc(O)n2-c2ccccc2)n1,inactive,
Cc1nc(Oc2ccc(Cl)cc2)c2oc3ccccc3c2n1,2 µM (active),
Clc1ccccc1-c1nc(Nc2ccncc2)c2ccccc2n1,5.01 µM (active),
CN(Cc1cc(Br)cc(Br)c1O)Cc1c(O)ccc2ccccc12,0.501 µM (active),
C#CCSc1nncn1C(=O)/C=C/c1ccccc1,15.8 µM (active),
COc1ccc(-n2c(=O)c(-c3cc(F)cc(F)c3)nc3cnc(N4CCOCC4)nc32)cc1,inactive,
C=CC[C@@H]1C=C[C@@H](O/N=C\[C@@H](OC)[C@H](C)/C=C\CC(=O)OC)[C@@H](CO)O1,,-6.92% [at 11.4 µM] (inactive)
O=C(O)CCC(=O)N1CCN(c2ccccn2)CC1,inactive,
COc1ccc(CCNC(=O)C2CCN(S(=O)(=O)N3CC(C)CC(C)C3)CC2)cc1OC (stereo not given),14.1 µM (active),
Cc1ccc(Nc2nc(Cl)nc(N(C)C#N)n2)cc1,25.1 µM (active),
FC(F)(F)c1cccc(-c2nc3nc(Cl)c(Cl)nc3[nH]2)c1,,-19.6% [at 11.4 µM] (inactive)
CCCCCC(=O)O[C@H](CC(=O)O)C[N+](C)(C)C,inactive,
CC(C)NC(=O)N1CCCC2(CCN(C(=O)c3csnn3)CC2)C1,inactive,
Cc1cc(Cl)nc2ccc(Cc3ccc4nc(Cl)cc(C)c4c3)cc12,0.501 µM (active),
CCc1cc2c(Sc3nc4ccccc4s3)ncnc2s1,2.51 µM (active),
CCc1c(C(=O)NCc2ccc3c(c2)OCO3)[nH]c(C)c1C(C)=O,7.08 µM (active),
CCn1c(SCC(=O)Nc2nc3ccc(C)cc3s2)nc2c(c1=O)SC(C)C2 (stereo not given),2.82 µM (active),
COC(=O)c1cc(-c2ccccc2)sc1NC(=O)CN1C(=O)c2ccccc2C1=O,7.08 µM (active),
N=C(N)SCCN,inactive,
CCC(CC)C(=O)Nc1cccc(/C(C)=N/NC(=O)c2c(Br)cnn2C)c1,inactive,
